NPR1 activator: GC-A (human) enzyme activation; 370,000 tested, 0.14% active; activation, % at 10 µM; P16066; AID 1671463; HEK293 GC-A cells, cGMP TR-FRET, EC30 ANP; 0% at EC30 ANP, 100% saturating ANP; in the data active = activation above about 40%
NPR2 activator: GC-B (human) receptor activation | P20594 | HEK293-GC-B cells, CNP EC30, cGMP TR-FRET; 0% at EC30 CNP, 100% saturating CNP | activation, % at 10 µM | 370,000 tested, 0.11% active | AID 1920062;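 active = activation at 10 µM reaching about 35% in either raw or pattern-adjusted values, limit read from the data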
Target sequence (P20594 whole entry, looked up): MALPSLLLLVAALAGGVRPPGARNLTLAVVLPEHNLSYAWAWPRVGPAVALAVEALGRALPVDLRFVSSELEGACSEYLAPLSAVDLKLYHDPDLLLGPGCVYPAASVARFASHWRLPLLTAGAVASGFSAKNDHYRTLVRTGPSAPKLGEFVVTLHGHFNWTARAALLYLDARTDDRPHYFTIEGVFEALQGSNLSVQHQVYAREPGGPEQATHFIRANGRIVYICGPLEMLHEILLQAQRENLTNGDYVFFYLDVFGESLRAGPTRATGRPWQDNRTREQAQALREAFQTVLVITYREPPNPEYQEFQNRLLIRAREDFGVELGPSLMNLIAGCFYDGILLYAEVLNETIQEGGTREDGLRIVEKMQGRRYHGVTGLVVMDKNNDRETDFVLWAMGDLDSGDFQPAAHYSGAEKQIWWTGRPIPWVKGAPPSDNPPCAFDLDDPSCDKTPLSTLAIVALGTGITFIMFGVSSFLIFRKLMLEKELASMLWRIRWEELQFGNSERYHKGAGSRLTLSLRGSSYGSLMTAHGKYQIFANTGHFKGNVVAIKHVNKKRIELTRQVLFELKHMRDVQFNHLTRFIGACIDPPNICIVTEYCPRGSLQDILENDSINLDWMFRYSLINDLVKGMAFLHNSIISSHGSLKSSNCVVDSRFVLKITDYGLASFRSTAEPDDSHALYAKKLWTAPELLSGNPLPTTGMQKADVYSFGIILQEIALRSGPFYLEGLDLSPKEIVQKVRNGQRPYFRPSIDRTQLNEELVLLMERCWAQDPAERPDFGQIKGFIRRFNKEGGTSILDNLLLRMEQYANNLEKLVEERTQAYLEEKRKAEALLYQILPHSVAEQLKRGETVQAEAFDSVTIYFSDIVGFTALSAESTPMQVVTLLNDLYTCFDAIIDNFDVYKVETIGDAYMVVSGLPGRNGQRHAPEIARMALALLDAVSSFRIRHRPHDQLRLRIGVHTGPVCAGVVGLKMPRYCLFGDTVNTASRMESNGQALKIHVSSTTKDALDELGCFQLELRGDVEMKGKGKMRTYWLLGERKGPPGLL
Rev-erbA mod: Rev-erb alpha (human) modulation | P20393 | Rev-erbα–FITC-DNA binding, fluorescence polarization, 90 min | activity, % at 10 µM | 370,000 tested, 0.79% active;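 active = activity above about 14%, limit read from the data; passing the limit was not always enough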;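 also: 0% = DMSO wells with 35 nM protein and 100% = DMSO wells with 750 nM protein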
V-ATPase pH: yeast V-ATPase proton transport regulation by pHLuorin; S. cerevisiae, pHLuorin cytosolic pH fluorescence; response, % at 10 µM; 350,000 tested, 0.37% active; in the data active = response mostly above about 7.3%, no sharp cut-off; inactive = mostly below about 5.4%; also: actives read high
PG9 binder: small molecules binding HIV-1 gp120 antibody PG9 | inhibition, % at 6.7 µM | 360,000 tested, 0.43% active | TR-FRET gp120-PG9 antibody binding; in the data active = inhibition above about 8.5%
Rev-erbA confirm: Rev-erb alpha (human) modulation, hit confirmation | shares compounds with Rev-erbA mod | Rev-erb alpha FITC-DNA binding, fluorescence polarization, 90 min | activation, % at 25 µM | 3,000 tested, 61% active | AID 1259319;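 active = activation at or above a set limit, or at least 3 SD above the negative control mean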;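 also: 0% = 35 nM protein with DMSO and 100% = 750 nM protein high control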
RORg counter: counter-screen for Rev-erb alpha modulators: RORgamma DNA binding. IC50, µM. AID 1259320. shares compounds with Rev-erbA mod. 910 tested, 8% active. purified RORgamma protein-FITC-DNA binding, fluorescence polarization;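 active = Compounds whose fitted half-maximal concentration for disrupting protein-DNA binding is below 10 micromolar; the record names Rev-erb in its text, so the target is in doubt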
Active calls of the source: *; i = inactive; . = no result given. A selection: hits, their analogues and other compounds. The true share with any hit is near 1.6%.

SMILES	NPR1 activator	NPR2 activator	Rev-erbA mod	V-ATPase pH	PG9 binder	Rev-erbA confirm	others
CCc1cc2cccc(C)c2nc1SCC(=O)Nc1nonc1C	-1	2	-2	0	2	.
COc1ccc(N2C(=O)c3cc4ccccc4cc3C2=O)cc1	3	0	11	1	-1	.
CC(=O)c1cc(-c2cnn(Cc3ccccc3)c2)c(=O)n2c1CCC2	4	-7	-3	.	.	.
O=C(Nc1ccccc1C(=O)NC1CCCCC1)c1ccccc1	0	4	3	-4	-2	.
CC1CCN(c2ccc3nnc(CCC(=O)Nc4ccc(F)c(F)c4)n3n2)CC1	-8	-6	28*	-4	-2	2
COc1ccc(-c2sc3cc4c(cc3c2-c2ccc3c(c2)OCCO3)OCO4)cc1	0	0	18*	7	0	2
COC(=O)CN(Cc1cn(Cc2ccccc2)nn1)S(=O)(=O)c1ccccc1Br	-6	0	-3	.	.	.
CN(C)c1ccc(N=Nc2ccccc2C(=O)OCC(=O)N(C)c2ccccc2)cc1	-1	-4	22*	1	-2	23*
Cc1cc(N2CCOCC2)n2nc(C)c(-c3ccc(Cl)cc3)c2n1	1	1	26*	-2	1	-1
CCOc1ccc(CNC(=O)C2CCN(c3nnc(C)c4c(C)n(-c5ccc(C)cc5)nc34)CC2)cc1	-2	-5	33*	-1	2	34*	RORg counter=>40
COc1ccccc1CNC(=O)CCS(=O)(=O)c1ccc2c(c1)CCCN2C(C)=O	1	1	3	-4	-2	.
O=C(Nc1nnc(-c2ccccc2F)s1)C1CCN(S(=O)(=O)c2ccc(Cl)cc2)CC1	-2	-3	33*	0	-2	7
S=c1[nH]ncn1NCc1ccc(Cl)cc1Cl	-3	0	-1	-1	3	.
Cc1cccc(-c2cccc3c4c([nH]c23)[C@@H]2C[C@H](N(C)C(=O)NC3CCCCC3)[C@H]([C@H](C)O)C(=O)N2CC4)c1	-12	-4	-5	.	.	.
CNS(=O)(=O)c1cc(Cl)ccc1Sc1ccccc1C(=O)O	2	5	-1	2	0	.
Cc1cccc(OCC(=O)NC(=S)Nc2ccccc2N2CCOCC2)c1C	-6	-10	40*	3	-1	4
Cc1cc(N2CCOCC2)n2nc(C(F)(F)F)c(-c3ccccc3)c2n1	-1	-1	28*	1	0	-2
CN1C(=O)c2cc(NC(=O)Nc3ccccc3)ccc2OC[C@H]2O[C@@H](CC(=O)NC3Cc4ccccc4C3)CC[C@@H]21	0	-12	13	.	.	.
COc1cccc(-c2cc(C(F)(F)F)n3ncc(C(=O)O)c3n2)c1	-2	-3	-3	-3	0	.
CCSc1nnc(-c2ccc(C)cc2)c2ccccc12	-5	-1	-2	2	1	.
Cc1oc2c(cc(NS(=O)(=O)c3cccs3)c3ccccc32)c1C(=O)OC(C)C	-5	2	50*	-3	-3	72*
CCOC(=O)c1nn2c(C(F)(F)F)cc(-c3ccc(OC)cc3)nc2c1Br	-4	-8	41*	-6	-1	5
O=C1CCC[C@H]2C[C@H](NCc3ccc(Cl)c(Cl)c3)CC[C@]23CCCN13	3	-3	-1	.	.	.
Cn1c2ccccc2c(=O)c2c(=O)n(Cc3cccc4ccccc34)cnc21	5	7	18*	.	.	20*
COC(=O)c1c(NC(=O)c2ccc(N(C)S(=O)(=O)c3ccc(C)cc3)cc2)sc2c1CCCC2	4	1	34*	2	-1	15
Cc1ccc(-n2nc3ccc(NC(=O)c4cccc([N+](=O)[O-])c4C)cc3n2)cc1	-27	-10	26*	0	0	0
Nc1[nH]c(C(=O)c2ccccc2)c(-c2cccc3ccccc23)c1C(=O)c1c(-c2ccccc2)[nH]c2ccccc12	-13	-18	11	.	.	.
CC12CCC(=O)N1C(C(=O)Nc1cc(C(F)(F)F)ccc1N1CCCCC1)CS2 (stereo unspecified)	6	1	15*	3	2	14

Source: PubChem (several laboratories)
